PubChem BioAssay (Tox21)
“And” between values parts separate entries of the source, which are not always exact repeats. Equal values may be shown once. A number with no mark means an inactive call. The source made the active and inactive calls. Unless noted, calls follow the shape of the dose curve; as a rule, active = well fitted inhibition curve with a large enough effect in the repeat runs; inconclusive = weak or mixed curves; inactive = no such curve, though single readings can be large or run the other way.

test system: not listed separately; assay: qHTS assay to identify small molecule antagonists of the thyroid receptor (TR) signaling pathway (AID 743065); details: GH3.TRE-Luc, T3-stimulated luciferase inhibition, 23.5 h; series mostly up to 70.3 µM; activity, negative = inhibition: at the top concentration; also: nearly all actives have a fitted effect of over 55% in size; also: potency is read from the fitted curve at half-maximal effect
In short: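 GH3.TRE-Luc rat pituitary cells (two TREs driving luciferase) were dosed with compound, then stimulated with 1 nM T3 (final) for 23.5 h at 37 C. ONE-Glo luminescence was the read-out, with CellTiter-Fluor fluorescence as the cytotoxicity counter-screen.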
% is scaled to controls: 0 for no effect and ±100 for the full control effect.

Row | Structure (SMILES) | Potency | activity, negative = inhibition
1 | C[C@H](CN1CCCC1)C(=O)c1ccc(C(F)(F)F)cc1 | 26.6 µM (active) | –
2 | N#Cc1ccc(CC(=O)c2cccc(C(F)(F)F)c2)cc1 | – | 21.6%
3 | Cc1c(Nc2ncccc2C(=O)O)cccc1C(F)(F)F | 2.85 µM (active) | –
4 | CCCN(C1CCN(C(=O)C2CCNCC2)CC1)[C@@H]1CCc2ccc(OC)cc2C1 | 54.5 µM (active) | –
5 | COC(=O)c1cc(Cl)ccc1[N+](=O)[O-] | – | 5.59%
6 | CC1=CC(=C(c2ccc(N)cc2)c2ccc(N)cc2)C=CC1=N | 10.6 µM (active) | –
7 | c1ccc(CCNc2nc(-c3ccccc3)cs2)cc1 | – | -3.27%
8 | O=C(O)COCC(=O)O | – | 15.4% [at 95 µM]
9 | CC(C)(Cc1c[nH]c2ccccc12)NCC(O)COc1ccccc1C#N (stereo not given) | 23.7 µM (active) | –
10 | O=C(OC1C[C@H]2CC[C@@H](C1)[N+]21CCCC1)C(O)(c1ccccc1)c1ccccc1 (stereo not given in full) | – | 10.8%
11 | C=C[Si]1(C)O[Si](C)(C=C)O[Si](C)(C=C)O[Si](C)(C=C)O1 (stereo not given) | – | -3.88%
12 | Cc1c(Cl)cccc1Nc1ccccc1C(=O)O | 13.3 µM (active) | –
13 | O=C(O)CNc1ccccc1 | – | -1.28%
14 | C=C[Si](OCC)(OCC)OCC | – | -1.37%
15 | C=CC(C)(O)CC/C=C(/C)CCC=C(C)C (stereo not given) | – | -21%
16 | Cc1nc2sccn2c(=O)c1CCN1CCC(=C(c2ccc(F)cc2)c2ccc(F)cc2)CC1 | 26.6 µM (active) | –
17 | CCCCC(CC)COCCC#N (stereo not given) | – | -10.9%
18 | Cc1ccc(NC(=O)c2ccc(CN3CCN(C)CC3)cc2)cc1Nc1nccc(-c2cccnc2)n1 | 26.6 µM (active) | –
19 | C[Si](C)(C)O[Si](C)(C)O[Si](C)(C)C | – | 26.5%

Row | Structure (SMILES) | Potency | activity, negative = inhibition
20 | Nc1ccccc1Nc1ccccc1 | 12.2 µM (active) | –
21 | CCOc1ccc2c(c1)C(C)CC(C)(C)N2 (stereo not given) | – | -9.96%
22 | O=c1c2ccccc2oc2ccccc12 | – | 2.45%
23 | O=[N+]([O-])c1ccc(Cl)cc1Cl | – | 11.3%
24 | Cc1ccc2ccccc2c1[N+](=O)[O-] | – | 25.3%
25 | O=C(O)c1ccccc1[N+](=O)[O-] | – | -13.7%
26 | CC(C(=O)O)c1ccc(/C=C2\CCCCC2=O)cc1 (stereo not given) | – | 10.5%
27 | CC(=O)Nc1ccn(C2COC(COC(=O)c3ccccc3)O2)c(=O)n1 (stereo not given) | 16.8 µM (active) | –
28 | O=C(NC1CCN(CCc2c[nH]c3ccccc23)CC1)c1ccccc1 | 26.6 µM (active) | –
29 | CC(C)C[C@H](NC(=O)[C@H](Cc1ccccc1)NC(=O)c1cnccn1)B(O)O | 23.7 nM (active) and 16.8 nM (active) | –
30 | CC(C)CCCCCCCOC(=O)c1ccc(C(=O)OCCCCCCCC(C)C)c(C(=O)OCCCCCCCC(C)C)c1 | – | -10.5%
31 | CCCCCCCCNC | – | 7.49%
32 | CCCCCCCCS | – | 16% [at 95 µM]
33 | C=CC(O)CCCCC (stereo not given) | – | 0.0956%
34 | CCCCCCCCCCCCCCCCC(=O)O | – | 0.2%
35 | CCOCCn1c(N2CCCN(C)CC2)nc2ccccc21 | – | -15.8%
36 | Cc1cc(C)n(CO)n1 | – | 7.82%
37 | Oc1ccc(CCNCCCCCCNCCc2ccccc2)cc1O | 26.6 µM (active) | –

test system: thyroid hormone receptor (rat, GH3 cells); assay: qHTS assay to identify small molecule agonists of the thyroid receptor (TR) signaling pathway (AID 743066; calls by dose curve); details: GH3.TRE-Luc cells, TR agonist luciferase, 24 h; series mostly up to 83.9 µM; activation: at the top concentration

Row | Structure (SMILES) | activation
38 | C[C@H](CN1CCCC1)C(=O)c1ccc(C(F)(F)F)cc1 | -1.58%
39 | N#Cc1ccc(CC(=O)c2cccc(C(F)(F)F)c2)cc1 | 2.77%
40 | Cc1c(Nc2ncccc2C(=O)O)cccc1C(F)(F)F | -4.54% [at 39.4 µM]
41 | CCCN(C1CCN(C(=O)C2CCNCC2)CC1)[C@@H]1CCc2ccc(OC)cc2C1 | -9.16%
42 | CC1=CC(=C(c2ccc(N)cc2)c2ccc(N)cc2)C=CC1=N | -3.23% [at 8.08 µM]
43 | c1ccc(CCNc2nc(-c3ccccc3)cs2)cc1 | 0.139%
44 | O=C(O)COCC(=O)O | 2.75% [at 95.2 µM]
45 | O=C(OC1C[C@H]2CC[C@@H](C1)[N+]21CCCC1)C(O)(c1ccccc1)c1ccccc1 (stereo not given in full) | 0.27%
46 | C=C[Si]1(C)O[Si](C)(C=C)O[Si](C)(C=C)O[Si](C)(C=C)O1 (stereo not given) | 0.704%
47 | O=C(O)CNc1ccccc1 | 1.3%
48 | C=C[Si](OCC)(OCC)OCC | -1.05%
49 | C=CC(C)(O)CC/C=C(/C)CCC=C(C)C (stereo not given) | 6.68%
50 | CCCCC(CC)COCCC#N (stereo not given) | 1%
51 | C[Si](C)(C)O[Si](C)(C)O[Si](C)(C)C | 1.82%
52 | CCOc1ccc2c(c1)C(C)CC(C)(C)N2 (stereo not given) | 0.0729%
53 | O=c1c2ccccc2oc2ccccc12 | 3.98%
54 | O=[N+]([O-])c1ccc(Cl)cc1Cl | -0.0058%
55 | O=C(O)c1ccccc1[N+](=O)[O-] | 1.06%
56 | CC(C(=O)O)c1ccc(/C=C2\CCCCC2=O)cc1 (stereo not given) | 2.33%
57 | CC(=O)Nc1ccn(C2COC(COC(=O)c3ccccc3)O2)c(=O)n1 (stereo not given) | -3.22%
58 | O=C(NC1CCN(CCc2c[nH]c3ccccc23)CC1)c1ccccc1 | -4.17%
59 | CC(C)CCCCCCCOC(=O)c1ccc(C(=O)OCCCCCCCC(C)C)c(C(=O)OCCCCCCCC(C)C)c1 | -4.05%
60 | CCCCCCCCNC | 0.375%
61 | CCCCCCCCS | 1.89% [at 95.2 µM]
62 | C=CC(O)CCCCC (stereo not given) | 0.451%
63 | CCCCCCCCCCCCCCCCC(=O)O | -1.35%
64 | CCOCCn1c(N2CCCN(C)CC2)nc2ccccc21 | -1.86%

molecular target: Estrogen receptor (Homo sapiens) (UniProt P03372); assay: qHTS assay to identify small molecule antagonists of the estrogen receptor alpha (ER-alpha) signaling pathway (AID 743069; active = well fitted curve in the direction sought with a large enough effect in the signal ratio in the repeat runs, not every such curve was filed as active; inconclusive = weak or mixed curves, or effect the other way; inactive = no such curve, though single readings can be large or run the other way; the % refers to the signal ratio; also: potency is read from the fitted curve at half-maximal effect); details: HEK293 ER-alpha-UAS-bla, beta-lactamase ratio, antagonist mode; series mostly up to 69.4 µM; activity, negative = inhibition: at the top concentration
In short: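 Reporter cells (ER-alpha-bla, HEK293 background) are conditioned overnight in stripped-serum medium (2% charcoal-stripped FBS). Compound and 17beta-estradiol exposure runs 18 hr at 37C, 5% CO2.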

Chain of Estrogen receptor (Homo sapiens) (P03372 whole entry, looked up): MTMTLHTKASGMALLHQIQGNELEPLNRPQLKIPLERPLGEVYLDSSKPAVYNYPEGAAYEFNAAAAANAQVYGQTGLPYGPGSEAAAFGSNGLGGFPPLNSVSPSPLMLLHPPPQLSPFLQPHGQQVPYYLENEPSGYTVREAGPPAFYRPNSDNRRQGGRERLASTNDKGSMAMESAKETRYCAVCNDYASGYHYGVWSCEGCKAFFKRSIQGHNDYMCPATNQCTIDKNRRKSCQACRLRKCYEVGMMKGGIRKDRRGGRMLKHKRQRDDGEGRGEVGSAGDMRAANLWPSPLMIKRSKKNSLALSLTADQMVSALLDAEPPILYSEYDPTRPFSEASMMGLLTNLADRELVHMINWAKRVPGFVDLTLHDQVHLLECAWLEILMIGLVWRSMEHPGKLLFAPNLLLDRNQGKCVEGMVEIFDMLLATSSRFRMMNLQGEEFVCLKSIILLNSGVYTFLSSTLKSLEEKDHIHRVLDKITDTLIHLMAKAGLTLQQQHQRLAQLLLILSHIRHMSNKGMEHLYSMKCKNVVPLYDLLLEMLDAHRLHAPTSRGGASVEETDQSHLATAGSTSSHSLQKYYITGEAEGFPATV

Row | Structure (SMILES) | activity, negative = inhibition [%] | Potency
65 | COC(=O)c1cc(Cl)ccc1[N+](=O)[O-] | -16.2 | –
66 | Cc1nc2sccn2c(=O)c1CCN1CCC(=C(c2ccc(F)cc2)c2ccc(F)cc2)CC1 | -22.6 | –
67 | Cc1ccc2ccccc2c1[N+](=O)[O-] | 19.1 | –
68 | CC(C)C[C@H](NC(=O)[C@H](Cc1ccccc1)NC(=O)c1cnccn1)B(O)O | – | 0.0674 µM [inconclusive] (active)
69 | Cc1cc(C)n(CO)n1 | 29.6 | –
70 | Oc1ccc(CCNCCCCCCNCCc2ccccc2)cc1O | -12.7 | –
